# Laboratory results taken from PubChem BioAssay (NCI).
# The panel holds about 79,000 compounds, 15% with a hit somewhere; the sample as a whole holds those more often. A number with no mark means an inactive call. The source made the active and inactive calls. No stated cut-off is given here; in the data, active means growth inhibition above about 70%; inactive means the rest.
# Assays:
# [1] = NCI Yeast Anticancer Drug Screen. Data for the rad52 strain (AID 147);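 further: 0% = growth of vehicle-treated control cultures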; settings: S. cerevisiae rad52 mutant growth inhibition, stronger effect = higher value
# Method in brief: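 Genetically altered yeast (DNA damage repair defect) treated with compound; inhibition calculated relative to vehicle.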
# [2] = NCI Yeast Anticancer Drug Screen. Data for the wt1 strain (AID 149);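 further: 0% = growth of vehicle-treated wt1 cultures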; settings: S. cerevisiae wt1 strain (SPY 50644) growth inhibition, stronger effect = higher value
# Method in brief: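 Measured: growth of wt1 yeast under compound versus vehicle treatment, reported as inhibition.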
# [3] = NCI Yeast Anticancer Drug Screen. Data for the rad50EPP+ strain (AID 151);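 further: 0% = growth of vehicle-treated control cultures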; settings: S. cerevisiae rad50 mutant strain, stronger effect = higher value
# Method in brief: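 Strain rad50EPP+; compound exposure; % growth inhibition vs vehicle.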
# [4] = NCI Yeast Anticancer Drug Screen. Data for the mgt1 strain (AID 153); settings: S. cerevisiae mgt1 mutant growth inhibition, stronger effect = higher value
# Method in brief: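 Read-out: yeast growth inhibition vs vehicle control. Strain mgt1, drawn from a panel altered in DNA damage repair or cell cycle control.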
# [5] = NCI Yeast Anticancer Drug Screen. Data for the rad50 strain (AID 155);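 further: 0% = growth of vehicle-only cultures of the same strain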; settings: S. cerevisiae rad50 strain growth inhibition, stronger effect = higher value
# Method in brief: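 Growth of the mutant yeast was measured after compound exposure and referenced to vehicle-treated cultures.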
# [6] = NCI Yeast Anticancer Drug Screen. Data for the mec2-1 strain (AID 157); settings: S. cerevisiae mec2-1 strain, stronger effect = higher value
# Method in brief: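 Cells of the genetically defined mec2-1 yeast strain are incubated with test compound. Inhibition of growth is calculated against vehicle-treated controls.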
# [7] = NCI Yeast Anticancer Drug Screen. Data for the rad14 strain (AID 159);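 further: 0% = growth of vehicle-treated control cultures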; settings: S. cerevisiae rad14 strain growth inhibition, stronger effect = higher value
# Method in brief: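 Here, inhibition of yeast growth was measured after compound exposure, using a strain with a genetic defect in DNA damage repair and vehicle-treated cultures as the reference.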
# [8] = NCI Yeast Anticancer Drug Screen. Data for the sgs1 mgt1 strain (AID 161);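 further: 0% = growth of cultures given vehicle only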; settings: S. cerevisiae sgs1 mgt1 strain, stronger effect = higher value
# Method in brief: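 Genetically altered yeast, compound exposure, growth inhibition relative to vehicle.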
# [9] = NCI Yeast Anticancer Drug Screen. Data for the CLN2oe strain (AID 163);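 further: 0% = growth of vehicle-only control cultures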; settings: S. cerevisiae CLN2oe strain, stronger effect = higher value
# Method in brief: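 Strain altered in cell-cycle control, incubated with compound; growth compared to solvent-treated controls.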
# [10] = NCI Yeast Anticancer Drug Screen. Data for the cln2 rad14 strain (AID 165);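 further: 0% = growth equal to vehicle treated cultures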; settings: S. cerevisiae cln2 rad14 strain, stronger effect = higher value
# Method in brief: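 The screen exposed genetically defined yeast (cln2 rad14) to test compounds and scored growth inhibition relative to vehicle-treated controls.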
# [11] = NCI Yeast Anticancer Drug Screen. Data for the bub3 strain (AID 167); settings: S. cerevisiae bub3 mutant strain, stronger effect = higher value
# Method in brief: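 Whole-cell yeast assay. The mutant strain was incubated with compounds, and growth inhibition was determined by comparison with vehicle-treated cells.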
# [12] = NCI Yeast Anticancer Drug Screen. Data for the wt2 strain (AID 169);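 further: 0% = growth of vehicle-treated yeast cultures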; settings: S. cerevisiae wt2 strain growth inhibition, stronger effect = higher value
# Method in brief: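 Steps: yeast strain treated with compound; growth recorded; inhibition calculated relative to cultures given vehicle alone.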
# [13] = NCI Yeast Anticancer Drug Screen. Data for the mlh1 strain (AID 171);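 further: 0% = growth of vehicle-treated control cultures of the same strain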; settings: S. cerevisiae mlh1 strain growth inhibition, stronger effect = higher value
# Method in brief: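 Yeast screen: mutant strain plus compound, growth scored against vehicle control wells.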
# [14] = NCI Yeast Anticancer Drug Screen. Data for the sgs1 strain (AID 173);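 further: 0% = growth of vehicle-only control cultures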; settings: S. cerevisiae sgs1 mutant, stronger effect = higher value
# Method in brief: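 Inhibition of yeast growth served as the measure. The mutant strain was treated with each compound, and growth was normalised to cultures receiving vehicle alone.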
# [15] = NCI Yeast Anticancer Drug Screen. Data for the mlh1 rad18 strain (AID 175); settings: S. cerevisiae mlh1 rad18 strain growth inhibition, stronger effect = higher value
# Method in brief: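 Compound-treated yeast growth, normalised to vehicle controls. Strain bears defined DNA repair mutations.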
# [16] = NCI Yeast Anticancer Drug Screen. Data for the rad18 strain (AID 177); settings: S. cerevisiae rad18 mutant growth inhibition, stronger effect = higher value
# Method in brief: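 Inhibition values reflect reduced yeast growth compared with vehicle-treated controls, using a strain engineered with a DNA damage repair defect.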
# [17] = at 5.0 µM (retest, dose inferred, filed as 0.5)
# [18] = at 50.0 µM (retest, dose inferred, filed as 5.0)
smiles,measurement,setting,value
COC(=O)C1=C(C(=O)OC)CC(n2nnc(C(=O)OC)c2C(=O)OC)=CC1,growth inhibition,[1]; at 1.2 µM,-1%
same,growth inhibition,[1]; at 3.7 µM,1%
same,growth inhibition,[1]; at 11.0 µM,2%
same,growth inhibition,[1]; at 33.0 µM,0%
same,growth inhibition,[1]; at 100.0 µM,-2%
same,growth inhibition,[2]; at 1.2 µM,0%
same,growth inhibition,[2]; at 3.7 µM,0%
same,growth inhibition,[2]; at 11.0 µM,-1%
same,growth inhibition,[2]; at 33.0 µM,-1%
same,growth inhibition,[2]; at 100.0 µM,-2%
same,growth inhibition,[3]; at 1.2 µM,-2%
same,growth inhibition,[3]; at 3.7 µM,-2%
same,growth inhibition,[3]; at 11.0 µM,-3%
same,growth inhibition,[3]; at 33.0 µM,-3%
same,growth inhibition,[3]; at 100.0 µM,1%
same,growth inhibition,[4]; at 1.2 µM,-1%
same,growth inhibition,[4]; at 3.7 µM,1%
same,growth inhibition,[4]; at 11.0 µM,-2%
same,growth inhibition,[4]; at 33.0 µM,-2%
same,growth inhibition,[4]; at 100.0 µM,-6%
same,growth inhibition,[5]; at 1.2 µM,-1%
same,growth inhibition,[5]; at 3.7 µM,-3%
same,growth inhibition,[5]; [17],-1%
same,growth inhibition,[5]; at 11.0 µM,-3%
same,growth inhibition,[5]; at 33.0 µM,-2%
same,growth inhibition,[5]; [18],0%
same,growth inhibition,[5]; at 50.0 µM,43.4%
same,growth inhibition,[5]; at 100.0 µM,-4%
same,growth inhibition,[6]; at 1.2 µM,-4%
same,growth inhibition,[6]; at 3.7 µM,-6%
same,growth inhibition,[6]; [17],-1%
same,growth inhibition,[6]; at 11.0 µM,-5%
same,growth inhibition,[6]; at 33.0 µM,-4%
same,growth inhibition,[6]; [18],-1%
same,growth inhibition,[6]; at 50.0 µM,1.2%
same,growth inhibition,[6]; at 100.0 µM,-9%
same,growth inhibition,[7]; at 1.2 µM,0%
same,growth inhibition,[7]; at 3.7 µM,3%
same,growth inhibition,[7]; at 11.0 µM,4%
same,growth inhibition,[7]; at 33.0 µM,3%
same,growth inhibition,[7]; at 100.0 µM,1%
same,growth inhibition,[8]; [17],6%
same,growth inhibition,[8]; [18],-6%
same,growth inhibition,[8]; at 50.0 µM,0.5%
same,growth inhibition,[9]; at 1.2 µM,-7%
same,growth inhibition,[9]; at 3.7 µM,-3%
same,growth inhibition,[9]; at 11.0 µM,-4%
same,growth inhibition,[9]; at 33.0 µM,-1%
same,growth inhibition,[9]; at 100.0 µM,-7%
same,growth inhibition,[10]; [17],-2%
same,growth inhibition,[10]; [18],-2%
same,growth inhibition,[10]; at 50.0 µM,-9.5%
same,growth inhibition,[11]; at 1.2 µM,-4%
same,growth inhibition,[11]; at 3.7 µM,-4%
same,growth inhibition,[11]; [17],-1%
same,growth inhibition,[11]; at 11.0 µM,-3%
same,growth inhibition,[11]; at 33.0 µM,-6%
same,growth inhibition,[11]; [18],1%
same,growth inhibition,[11]; at 50.0 µM,-4.1%
same,growth inhibition,[11]; at 100.0 µM,-2%
same,growth inhibition,[12]; at 1.2 µM,-1%
same,growth inhibition,[12]; at 3.7 µM,-2%
same,growth inhibition,[12]; at 11.0 µM,-1%
same,growth inhibition,[12]; at 33.0 µM,-2%
same,growth inhibition,[12]; at 100.0 µM,-3%
same,growth inhibition,[13]; at 1.2 µM,-1%
same,growth inhibition,[13]; at 3.7 µM,-2%
same,growth inhibition,[13]; at 11.0 µM,-2%
same,growth inhibition,[13]; at 33.0 µM,-1%
same,growth inhibition,[13]; at 100.0 µM,-3%
same,growth inhibition,[14]; at 1.2 µM,-1%
same,growth inhibition,[14]; at 3.7 µM,-1%
same,growth inhibition,[14]; at 11.0 µM,-2%
same,growth inhibition,[14]; at 33.0 µM,-2%
same,growth inhibition,[14]; at 100.0 µM,0%
same,growth inhibition,[15]; [17],-2%
same,growth inhibition,[15]; [18],44%
same,growth inhibition,[15]; at 50.0 µM,4.4%
same,growth inhibition,[16]; at 1.2 µM,0%
same,growth inhibition,[16]; at 3.7 µM,1%
same,growth inhibition,[16]; at 11.0 µM,0%
same,growth inhibition,[16]; at 33.0 µM,-1%
same,growth inhibition,[16]; at 100.0 µM,1%
O=C(Oc1ccc([N+](=O)[O-])cc1)c1ccc([N+](=O)[O-])cc1,growth inhibition,[1]; at 1.2 µM,7%
same,growth inhibition,[1]; at 3.7 µM,7%
same,growth inhibition,[1]; at 11.0 µM,1%
same,growth inhibition,[1]; at 33.0 µM,19%
same,growth inhibition,[1]; at 100.0 µM,26%
same,growth inhibition,[2]; at 1.2 µM,1%
same,growth inhibition,[2]; at 3.7 µM,0%
same,growth inhibition,[2]; at 11.0 µM,3%
same,growth inhibition,[2]; at 33.0 µM,-1%
same,growth inhibition,[2]; at 100.0 µM,11%
same,growth inhibition,[3]; at 1.2 µM,5%
same,growth inhibition,[3]; at 3.7 µM,2%
same,growth inhibition,[3]; at 11.0 µM,-3%
same,growth inhibition,[3]; at 33.0 µM,9%
same,growth inhibition,[3]; at 100.0 µM,11%
same,growth inhibition,[4]; at 1.2 µM,0%
same,growth inhibition,[4]; at 3.7 µM,1%
same,growth inhibition,[4]; at 11.0 µM,2%
same,growth inhibition,[4]; at 33.0 µM,9%
same,growth inhibition,[4]; at 100.0 µM,13%
same,growth inhibition,[5]; at 1.2 µM,9%
same,growth inhibition,[5]; at 3.7 µM,6%
same,growth inhibition,[5]; [17],45%
same,growth inhibition,[5]; at 11.0 µM,5%
same,growth inhibition,[5]; at 33.0 µM,40%
same,growth inhibition,[5]; [18],82% (active)
same,growth inhibition,[5]; at 50.0 µM,50.8%
same,growth inhibition,[5]; at 100.0 µM,62%
same,growth inhibition,[6]; at 1.2 µM,1%
same,growth inhibition,[6]; at 3.7 µM,2%
same,growth inhibition,[6]; [17],25%
same,growth inhibition,[6]; at 11.0 µM,2%
same,growth inhibition,[6]; at 33.0 µM,7%
same,growth inhibition,[6]; [18],33%
same,growth inhibition,[6]; at 50.0 µM,53.7%
same,growth inhibition,[6]; at 100.0 µM,10%
same,growth inhibition,[7]; at 1.2 µM,7%
same,growth inhibition,[7]; at 3.7 µM,5%
same,growth inhibition,[7]; at 11.0 µM,3%
same,growth inhibition,[7]; at 33.0 µM,19%
same,growth inhibition,[7]; at 100.0 µM,41%
same,growth inhibition,[8]; [17],61%
same,growth inhibition,[8]; [18],86% (active)
same,growth inhibition,[8]; at 50.0 µM,68.5%
same,growth inhibition,[9]; at 1.2 µM,1%
same,growth inhibition,[9]; at 3.7 µM,2%
same,growth inhibition,[9]; at 11.0 µM,2%
same,growth inhibition,[9]; at 33.0 µM,10%
same,growth inhibition,[9]; at 100.0 µM,10%
same,growth inhibition,[10]; [17],18%
same,growth inhibition,[10]; [18],28%
same,growth inhibition,[10]; at 50.0 µM,31.1%
same,growth inhibition,[11]; at 1.2 µM,3%
same,growth inhibition,[11]; at 3.7 µM,4%
same,growth inhibition,[11]; [17],76% (active)
same,growth inhibition,[11]; at 11.0 µM,4%
same,growth inhibition,[11]; at 33.0 µM,12%
same,growth inhibition,[11]; [18],88% (active)
same,growth inhibition,[11]; at 50.0 µM,85% (active)
same,growth inhibition,[11]; at 100.0 µM,15%
same,growth inhibition,[12]; at 1.2 µM,-7%
same,growth inhibition,[12]; at 3.7 µM,-5%
same,growth inhibition,[12]; at 11.0 µM,-8%
same,growth inhibition,[12]; at 33.0 µM,-8%
same,growth inhibition,[12]; at 100.0 µM,-5%
same,growth inhibition,[13]; at 1.2 µM,3%
same,growth inhibition,[13]; at 3.7 µM,2%
same,growth inhibition,[13]; at 11.0 µM,2%
same,growth inhibition,[13]; at 33.0 µM,17%
same,growth inhibition,[13]; at 100.0 µM,35%
same,growth inhibition,[15]; [17],67%
same,growth inhibition,[15]; [18],83% (active)
same,growth inhibition,[15]; at 50.0 µM,86.2% (active)
same,growth inhibition,[16]; at 1.2 µM,4%
same,growth inhibition,[16]; at 3.7 µM,7%
same,growth inhibition,[16]; at 11.0 µM,5%
same,growth inhibition,[16]; at 33.0 µM,22%
same,growth inhibition,[16]; at 100.0 µM,45%
